This is an account of results in PubChem BioAssay AID686979 (National Center for Advancing Translational Sciences (NCATS), 2013).

Hit rate of the full screen: of about 420,000 compounds, about 50,000 (12%) were called active. Another 26% or so got no clear call; they are omitted. What follows is part of a selection rich in actives, with near analogues and random picks from the rest. Entries that show only a call come without a potency. A number with no mark means an inactive call. Calls come from the whole dose curve; as a rule, active = well fitted inhibition curve with a large enough effect; inconclusive = small, poorly fitted or top-dose-only effect; inactive = flat fitted curve, though single readings scatter.
Potency is the fitted concentration of half-maximal effect.

This test can be described thus: qHTS for Inhibitors of human tyrosyl-DNA phosphodiesterase 1 (TDP1): qHTS in cells in presence of CPT. Note: nearly all actives have a fitted effect of over 55% in size. The following applies: chicken DT40 Tdp1-/-;hTDP1 cells + 20 nM CPT, ATP luminescence, 48 h; series mostly up to 46.2 µM. In short, it runs like this: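 Cell growth measured by CellTiter-Glo luminescence after a minimum 48 h, 37 C compound exposure with 20 nM CPT in Tdp1-knockout DT40 cells stably expressing hTDP1, seeded 400/well; qHTS titration format.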
For orientation: qHTS replaces the single test concentration by a dilution series.
Regarding `Cc1ccc(-c2noc(CCC(N)=O)n2)cc1`, the Potency result is “inactive”.
For the compound `COc1cc(OC)nc(N/N=C(\c2ccccc2)c2ccncc2)n1`, the Potency entry is “inactive”.
Same read-out and setting: as for `COc1ccc(-c2nnc(SCC(=O)Nc3cccnc3Cl)n2C)cc1`, the entry is “inactive”; as for `COC(=O)CCc1sc(Nc2ccc(Br)cc2)nc1-c1ccc(OC)cc1`, 23.1 µM (active).
As for `O=C(COC(=O)c1ccc([N+](=O)[O-])o1)NC12CC3CC(CC(C3)C1)C2`, the Potency result is “inactive”.
Same read-out and setting: the value for `CCn1c2ccccc2c2cc(NC(=O)CNC)ccc21` was “inactive”; that for `CCCc1c(-c2ccccc2F)ncn1Cc1ccccc1OC` was 1.3 µM (active); that for `O=C(COC(=O)c1cccc(Cl)c1)Nc1ccc2[nH]c(=O)[nH]c2c1` was “inactive”.
Take `CN(C)/C=C(\C#N)C(=O)c1cccnc1Oc1cccc(F)c1`: the Potency entry was “inactive”.
As for `CCCN(CCC)C(=O)C(Cc1ccccc1)NS(=O)(=O)c1ccc2c(c1)c(=O)n(C)c(=O)n2C` (configuration not stated), the Potency entry was “inactive”.
For `Cc1cccc(-n2cc(CN3CCN(C(=O)c4ncn[nH]4)CC3)c(-c3cccc(F)c3)n2)c1`, the Potency result was “inactive”.
Consider `COC(=O)C1=C(N)Oc2c(oc(CO)cc2=O)C1c1c(F)cccc1Cl` (configuration not stated), for which the Potency result is “inactive”.
For `CCCCCn1c(=O)[nH]c2cc(C(=O)NCCCN3CCCCC3C)ccc2c1=O` (configuration not stated), the Potency entry is “inactive”.
Turning to `NC(=O)c1ccccc1N(Cc1ccccc1)S(=O)(=O)c1ccccc1`, the Potency result was “inactive”.
In the case of `COC(=O)c1cc(C(=O)CSc2nc(C)cc(C)n2)ccc1O`, the Potency result is “inactive”.
The same measure, in the same setting: as for `CCOC(=O)C1=C(c2ccccc2)NC(=O)NC1c1cc(OC)c(OC)cc1OC` (configuration not stated), the entry is “inactive”; as for `Cc1ccc(NS(=O)(=O)c2cn(C)c(=O)n(C)c2=O)c(C)c1`, “inactive”; as for `Oc1ccc(Br)cc1C=Nc1ccc2[nH]ncc2c1`, “inactive”.
Consider `COc1ccccc1C(=O)Nn1c(-c2cccs2)nc2ccccc2c1=O`, for which the Potency is 18.4 µM (active).
On the same count and under the same terms, the value for `O=C1C=CC(=O)N1c1ccc(N2CCCCC2)cc1` was 1.16 µM (active); that for `CCn1c(/C=N/NC(=O)c2ccc(OC)cc2)nc2ccccc21` was 13 µM (active); that for `O=C1C=C(c2ccnc3cc(Cl)ccc23)C[C@@H](c2ccc3c(c2)OCO3)C1` was 5.8 µM (active).
On to `CC1=C(C)CC(C(=O)NNC(=O)c2ccccc2O)C(C(=O)O)C1` (configuration not stated), for which the Potency is 18.4 µM (active).
Same read-out and setting: as for `COc1ccccc1CNC(=O)COC(=O)c1cccs1`, the entry is “inactive”; as for `Cc1cc(NC(=O)CSc2ncc(C(=O)Nc3ccc(Cl)cc3)c(=O)n2C)no1`, “inactive”.
Consider `O=C(COC(=O)c1ccc(O)cc1O)NC(=O)c1ccccc1`, for which the Potency entry was “inactive”.
Take `COc1ccc(OC)c(-c2csc(-c3cccs3)n2)c1`: the Potency entry was “inactive”.
On to `CC(=O)Nc1ccc(NC(=O)COc2ccc(S(=O)(=O)NC(C)c3ccccc3)cc2)cc1` (configuration not stated), for which the Potency result is “inactive”.
On the same count and under the same terms, as for `Cc1cccc(NC(=O)Cn2cc(C(=O)c3ccco3)c3ccccc32)c1`, the figure is 18.4 µM (active).
Same read-out and setting: as for `O=C(NCC1CCCO1)c1cc2c(s1)CCCC2` (configuration not stated), the entry is “inactive”.
Same read-out and setting: as for `CC(C)Cn1cnc2c1c(=O)n(CC(O)c1ccccc1)c(=O)n2CC(C)C` (configuration not stated), the entry is “inactive”; as for `Cc1ccc(CNS(=O)(=O)c2ccc(-c3cc(C(F)(F)F)on3)s2)cc1`, “inactive”.
As to `CCN(C(=O)Nc1cccc2ccccc12)c1ccccc1`, the Potency is 23.1 µM (active).
Still for that read-out and setting: as for `Cn1nc(C(=O)OCC(=O)N(Cc2ccccc2)C(C)(C)C)c2ccccc2c1=O`, the entry is “inactive”; as for `Cc1ccc(S(=O)(=O)N2[C@@H](c3ccccc3F)C(C(=O)O)=CC[C@H]2c2ccc(Cl)cc2)cc1`, “inactive”; as for `CCc1nc2cccnc2n1-c1ccc(C(=O)O)cc1`, “inactive”.
Take `Cc1ccc(-c2nn(-c3ccccc3)cc2C(=O)NC2CCC(O)CC2)cc1` (configuration not stated): the Potency result is “inactive”.
On the same count and under the same terms, as for `COc1ccc(CCNC(=O)CCNS(=O)(=O)c2cc(Br)cnc2N)cc1OC`, the entry is “inactive”; as for `CC(C)CCN1CCN(Cc2ccc(C(F)(F)F)cc2)CC1CCO` (configuration not stated), “inactive”; as for `O=S(=O)(NCCS(=O)(=O)N1CCN(c2ccccc2)CC1)c1ccc(F)cc1`, “inactive”.
With `O=S(=O)(Nc1ccccn1)c1cccc(S(=O)(=O)c2ccc(Cl)cc2)c1`, the Potency entry was “inactive”.
Same read-out and setting: the value for `CC1=CC(C)(C)Nc2ccc(OC(=O)CN3C(=O)C4CCCCC4C3=O)cc21` (configuration not stated) was 1.64 µM (active).
Same read-out and setting: as for `CCN(CC)CCNC(=O)c1ccc(NS(=O)(=O)c2ccc3c(c2)OCCO3)cc1`, the entry is “inactive”; as for `O=C(Nc1ccc(N2CCOCC2)cc1)c1cccc(S(=O)(=O)N2CCOCC2)c1`, “inactive”; as for `C=CCn1c(C)cc(C2=NNC(=NCC)SC2)c1C`, 16.4 µM (active).
Consider `COc1ccc(C(=O)OCC(=O)NCC2CCCCC2)cc1S(=O)(=O)N1CCCc2ccccc21`, for which the Potency entry was “inactive”.
Same read-out and setting: the value for `Cc1sc2ncnc(SCC(=O)NC3CCS(=O)(=O)C3)c2c1C` (configuration not stated) was “inactive”; that for `O=C(CNS(=O)(=O)c1ccccc1)NCC(=O)OCc1ccccc1F` was “inactive”.
With `O=c1c(-c2ccccc2Cl)c[nH]n1-c1ccccc1`, the Potency entry is “inactive”.
`Cc1cc([N+](=O)[O-])nn1Cc1ccc(F)cc1`: the Potency result is “inactive”.
Take `Cc1ccc(Oc2nc3ccccc3n3c(C)nnc23)cc1`: the Potency entry is “inactive”.
`CC(=O)Nc1ccc(-c2nc3ccccc3o2)cc1`: the Potency entry was “inactive”.
Still for that read-out and setting: the value for `CCCNC(=O)C1CCN(c2nc3ccc(C)cc3[nH]2)CC1` was “inactive”.
For the compound `O=Cc1cn(-c2ccccc2)nc1-c1ccccn1`, the Potency result was “inactive”.
For `COc1ccc(NC(=O)CSCc2ccc([N+](=O)[O-])cc2)cc1OC`, the Potency result is “inactive”.
The same measure, in the same setting: as for `Cc1ccc(S(=O)(=O)n2cccc2CO)cc1`, the entry is “inactive”.
On the same count and under the same terms, as for `CCCc1cc(=O)[nH]c(SCC(=O)c2c(N)n(CC(C)C)c(=O)n(C)c2=O)n1`, the figure is 7.31 µM (active).
Consider `COc1ccc2[nH]c3c(c2c1)CCN1C(=O)C(CC(=O)NCc2cccc(C(F)(F)F)c2)C[C@H](C(=O)N2CCOCC2)[C@@]31C` (some centres not stated), for which the Potency result is “inactive”.
The same measure, in the same setting: the value for `NNC(=O)CSc1nnc(-c2ccccc2)n1-c1ccccc1` was “inactive”; that for `COc1ccc(C(CC(=O)c2ccccc2)S(=O)(=O)c2ccccc2)cc1` (configuration not stated) was 23.1 µM (active).
Turning to `COc1ccc(-n2c(SCC(=O)Nc3sc4c(c3C#N)CCCC4)nnc2-c2ccc(O)cc2)cc1`, the Potency result is “inactive”.
On the same count and under the same terms, the value for `COCC(=O)N1CCc2ccc(NC(=O)c3ccccc3Cl)cc2C1` was “inactive”.
Same read-out and setting: as for `COc1ccc(/C=C/c2c(-c3cccc(C)c3)oc3ccc(-c4ccc5c(c4)OCO5)cc23)cc1`, the entry is “inactive”.
Regarding `COc1ccc(C(=O)OCC(=O)c2ccc(C)c(S(=O)(=O)N3CCOCC3)c2)cc1OC`, the Potency was 18.4 µM (active).
Turning to `Cc1ccc(S(=O)(=O)N(CC(=O)NCc2ccco2)c2ccccc2C)cc1`, the Potency entry is “inactive”.
On the same count and under the same terms, as for `Cc1ccccc1N1CC(C(=O)Nc2ccc3c(c2)OCO3)CC1=O` (configuration not stated), the entry is “inactive”; as for `Cc1ccc(CNC(=O)CCN2C(=O)[C@@H]3Cc4ccccc4CN3C2=O)cc1`, “inactive”; as for `O=C(NCC(=O)N1CCN(c2ccccc2O)CC1)c1ccc2ccccc2c1`, 18.4 µM (active).
Consider `Clc1ccc(-c2csc(-c3ccncc3)n2)cc1`, for which the Potency entry was “inactive”.
Still for that read-out and setting: the value for `CC(C)(C)[C@H]1C=C(C(=O)NCc2ccccc2)O[C@@H](OCc2ccc(CO)cc2)C1` was 18.4 µM (active); that for `Cc1ccc(-c2cc(C(=O)Oc3ccccc3Cl)no2)cc1C` was “inactive”.
The same measure, in the same setting: as for `Oc1ccccc1/C=N/n1c(-c2cccs2)n[nH]c1=S`, the entry is “inactive”; as for `CC[C@]12c3[nH]c4ccc(Cl)cc4c3CCN1C(=O)[C@@H](CC(=O)NCCCOC)C[C@@H]2C(=O)N1CCN(C(=O)C2CC2)CC1`, “inactive”; as for `CC(CCn1cccn1)NC(=O)CCc1nnc(CCc2ccccc2)o1` (configuration not stated), “inactive”.
Turning to `COc1ccc(-n2cc(CNC3CCOCC3)c(-c3cccc(F)c3)n2)cc1`, the Potency was 20.6 µM (active).
On the same count and under the same terms, as for `C/C(=N\NC(=O)c1ccoc1C)c1ccccc1O`, the figure is 10.3 µM (active).
Still for that read-out and setting: the value for `Cc1ccccc1OCC(=O)N(Cc1cccc(F)c1)C1CCS(=O)(=O)C1` (configuration not stated) was “inactive”.
Take `CCOC(=O)c1cccc(NS(=O)(=O)c2cn(C)c(C)n2)c1`: the Potency entry was “inactive”.
`COC(=O)C1(C(=O)OC)C/C=C\CN(S(=O)(=O)c2ccccc2[N+](=O)[O-])CCC1`: the Potency result was “inactive”.
On to `Cc1cc(C)c(-c2c(O)c3ccccc3n(C)c2=O)c(C)c1`, for which the Potency entry was “inactive”.
In the case of `O=c1c(CN2CCOc3ccc(CN4CCC(Oc5cccnc5)CC4)cc3C2)coc2ccccc12`, the activity change, negative = growth inhibition was 0.59% [at 9.04 µM].
For the compound `COc1cc(NC(=O)C2=CC(c3ccco3)=NS(=O)(=O)N2C)cc(OC)c1OC`, the Potency entry is “inactive”.
Still for that read-out and setting: the value for `CCOC(=O)N1CCN(C(=O)CNC(=O)Cc2ccc(Cl)cc2)CC1` was “inactive”; that for `Oc1ccc(/C=N/Nc2ccc(C(F)(F)F)cn2)cc1O` was 2.91 µM (active); that for `CCC(=O)N1CCc2cc(Br)cc(S(=O)(=O)CCC(=O)NCc3ccccc3OC)c21` was “inactive”.
On the same count and under the same terms, the value for `CCOC(=O)c1c(S(=O)(=O)NCC(=O)Nc2ccc(C)cc2)c(C)n(C)c1C` was “inactive”; that for `CCN(Cc1ccccc1)S(=O)(=O)c1cc(C(=O)O)ccc1OC` was “inactive”.
In the case of `COc1cc(CC(=O)N2CCC(n3nccc3NC(=O)C3CC3)CC2)cc(OC)c1OC`, the Potency entry was “inactive”.
Regarding `COC(=O)c1ccc(Cn2c(SCC(=O)N(C)c3ccccc3)nc3ccccc32)cc1`, the Potency was 20.6 µM (active).
In the case of `CC1=C(C)CC(C(=O)NNC(=O)c2csc3c2CCC(C(C)(C)C)C3)C(C(=O)O)C1` (configuration not stated), the Potency entry was “inactive”.
Same read-out and setting: as for `Cc1nn(-c2ccccc2)c(Cl)c1/C=C/C(=O)c1ccc(O)cc1`, the entry is “inactive”; as for `CC12CCCCC1=CC(=O)CC2` (configuration not stated), “inactive”.
The same measure, in the same setting: the value for `CCn1cc(CNC(=O)c2cc([N+](=O)[O-])c(C)c([N+](=O)[O-])c2)cn1` was “inactive”.
In the case of `O=C(NC1CC(=O)N(c2ccc(Cl)cc2)C1)C1CCCC1` (configuration not stated), the Potency result is “inactive”.
Still for that read-out and setting: as for `Cc1nccn1-c1ccc(NC(=O)[C@H]2O[C@@H](n3cnc4c(N)ncnc43)[C@H](O)[C@@H]2O)cc1`, the entry is “inactive”.
The same measure, in the same setting: as for `O=C(COC(=O)c1cc[n+]([O-])cc1)Nc1ccc(Cl)c(C(F)(F)F)c1`, the entry is “inactive”.
The same measure, in the same setting: as for `CC(C)Cn1cc(-c2cncc3nccn23)cn1`, the entry is “inactive”; as for `Cn1cc(S(=O)(=O)N2CCC(Cc3ccccc3)CC2)c(=O)n(C)c1=O`, “inactive”.
For the compound `CCN(C(=O)CSc1nnc(-c2ccncc2)o1)c1ccccc1`, the Potency entry was “inactive”.
On the same count and under the same terms, the value for `Cn1c(=O)n(Cc2c(F)cccc2Cl)c(=O)c2c1nc1n2CCN1c1ccc(F)cc1` was “inactive”; that for `COc1ccc(C2NC(=O)N(C)C3=C2C(=O)N(c2ccc(C(=O)O)cc2)C3)cc1` (configuration not stated) was “inactive”; that for `Fc1ccc(-n2c(Cc3ccccc3)nnc2SCc2nc(-c3ccc(Cl)cc3)no2)cc1` was 13 µM (active).
With `COc1ccc(C(=O)OCC(=O)Nc2cc(C)on2)cc1F`, the Potency entry was “inactive”.
Same read-out and setting: the value for `CCC1OC(c2ccc([N+](=O)[O-])cc2)=Nc2ccccc21` (configuration not stated) was “inactive”.
Consider `C[C@H](CO)N1C[C@H](C)[C@@H](CN(C)C(=O)c2cnccn2)Oc2ncc(Br)cc2C1=O`, for which the Potency result is “inactive”.
Still for that read-out and setting: the value for `CSc1ncnc2c1ncn2CCCNCC1CCCCC1` was “inactive”; that for `CCCC12CN3CC(CCC)(CN(C1)C3c1c[nH]c3ccc(OC)cc13)C2=O` (configuration not stated) was 18.4 µM (active).
